A selection: hits, their analogues and other compounds. The true share with any hit is near 1.2%.
NCOA2 inhibitor = inhibits human steroid receptor coactivator 2; inhibition, % at 9 µM; AID 651957; HEK293 GAL4-SRC2 luciferase reporter, luminescence; Q15596; actives 0.17% (n = 370,000);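 active = inhibition above the mean inhibition of all tested compounds plus 3 SD, set per campaign, cut at about 52% in these data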;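 note: 0% = DMSO treated cells and 100% = cells given Gossypol at 36 µM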
NCOA1 inh = human NCOA1 inhibition. inhibition, % at 3.6 µM. HEK293 GAL4-SRC1 luciferase reporter, luminescence. Q15788. actives 0.12% (n = 360,000);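 active = inhibition above the campaign mean plus 3 SD, with each screening campaign given its own cutoff, cut at about 60% in these data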;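 note: 0% = DMSO treated cells and 100% = gossypol at 36 µM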
NCOA3 inh = inhibits human SRC3 coactivator | Q9Y6Q9 | HEK293 GAL4-SRC3 luciferase reporter, luminescence | inhibition, % at 3.6 µM | actives 0.17% (n = 360,000);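 active = inhibition above a per-campaign cutoff, the mean of all compounds plus 3 SD, cut at about 60% in these data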;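 note: 0% = DMSO-treated cells and 100% = gossypol-treated cells at 36 µM; higher means less SRC3-driven luciferase light from the GAL4 reporter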
COUP-TFII inh = blocks human COUP-TFII nuclear receptor | AID 686940 | actives 0.7% (n = 370,000) | inhibition, % at 8.6 µM | P24468 | HEK293T NGFI-A luciferase reporter, luminescence;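 active = inhibition above a per-plate cutoff, mean inhibition of test wells between control levels plus 3 SD, cut at about 38% in these data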;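 note: cells cotransfected with COUP-TFII expression vector driving the NGFI-A reporter; 0% = median of COUP-TF2 test wells and 100% = reporter-only cells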
Target sequence (P24468 whole entry, looked up): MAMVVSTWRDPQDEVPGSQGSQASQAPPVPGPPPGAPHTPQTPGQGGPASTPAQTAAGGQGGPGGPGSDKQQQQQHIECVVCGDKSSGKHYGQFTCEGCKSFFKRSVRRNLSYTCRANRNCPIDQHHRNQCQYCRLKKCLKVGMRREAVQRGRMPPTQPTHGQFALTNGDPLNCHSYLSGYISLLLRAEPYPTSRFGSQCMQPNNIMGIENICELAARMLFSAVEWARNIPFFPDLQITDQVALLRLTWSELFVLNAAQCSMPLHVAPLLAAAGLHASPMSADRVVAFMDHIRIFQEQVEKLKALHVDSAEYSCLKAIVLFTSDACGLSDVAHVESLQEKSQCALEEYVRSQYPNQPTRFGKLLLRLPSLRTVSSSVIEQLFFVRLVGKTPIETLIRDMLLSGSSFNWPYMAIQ
NR5A2 inv ag = inverse agonists of human LRH-1 (NR5A2); actives 0.13% (n = 360,000); HEK293T StAR-luciferase reporter, LRH-1 transfected, 24 h; inhibition, % at 3.6 µM;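 active = inhibition above the mean inhibition of all tested compounds plus 3 SD, cut at about 73% in these data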;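 note: 0% = DMSO wells and 100% = reporter-only cells lacking LRH-1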
Gli-Sufu antag = blocks Gli-Sufu signaling in a luciferase reporter | Sufu-KO-LIGHT fibroblasts, Gli luciferase reporter luminescence | inhibition, % at 5 µM | actives 0.74% (n = 340,000);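 active = inhibition above about 55%, limit read from the data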;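 note: 0% = DMSO-treated cells and 100% = wells with medium but no cells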
Active calls of the source: *; x = no result given.

SMILES	NCOA2 inhibitor	NCOA1 inh	NCOA3 inh	COUP-TFII inh	NR5A2 inv ag	Gli-Sufu antag
COc1cccc(/C=N/NC(=O)c2cc3cc([N+](=O)[O-])ccc3s2)c1O	10	4	20	12	3	77*
Cc1ccccc1Cn1cc(COC(=O)NCCc2c[nH]c3ccccc23)nn1	-23	x	x	-31	x	x
CCCCCCCCNc1ncnc2ccccc12	x	27	20	x	53	82*
COc1cccc(N2CCN(c3c(C#N)c(C(F)(F)F)nn3C)CC2)c1	35	36	31	51*	-7	0
CN1CCCc2cc3c(C(F)(F)F)cc(=O)oc3nc21	1	3	9	0	9	96*
C[C@H]1CCC[C@H](O)CC(=O)c2c(O)cc(O)cc2CC(=O)O1	20	x	x	-32	x	x
Cc1nc(N/N=C/c2ccccn2)sc1C	50	x	x	25	x	58*
Cc1ccc(NCN2C(=O)c3ccccc3C2=O)c(C)n1	-4	x	x	-19	x	x
O=C(NC1CCCCC1)C(c1cccnc1)N(C(=O)CCl)c1cccc(Cl)c1 (stereo not drawn)	57*	37	69*	3	-27	0
CCC(C)N(C(=O)CSc1nnc(-c2cccnc2)n1C1CCCCC1)C(C)CC (stereo not drawn)	-3	x	x	13	x	x
COC(=O)[C@]12CCCCC=C1N(Cc1ccc(OC)cc1)C(=O)[C@@H]2CC(=O)N1CCN(C(=O)c2ccco2)CC1	0	x	x	-41	x	x
CCN(CC)c1ccc2c(c1)OC(N)=C(C#N)C2c1cccnc1 (stereo not drawn)	32	-17	7	-4	15	62*
COC(=O)c1cc2c(c3c4cc(F)ccc4n(S(=O)(=O)c4ccc(C)cc4)c13)C(=O)N(C)C2	-13	x	x	2	x	x
CC(=O)N1c2ccc(S(=O)(=O)N3CCC(C(=O)Nc4cccc(Cl)c4)CC3)cc2CC1C (stereo not drawn)	23	-12	2	21	15	73*
CSCCC(NC(N)=O)C(=O)Nc1cccc(S(=O)(=O)N2CCOCC2)c1 (stereo not drawn)	-17	3	11	16	4	-7
O=[N+]([O-])c1ccc(C[n+]2cccc3ccccc32)cc1	-9	2	4	-5	12	0
C[C@@H]1CCCCO[C@@H](CN(C)C(=O)CCC(F)(F)F)[C@@H](C)CN([C@H](C)CO)C(=O)c2cc(NS(=O)(=O)c3cccs3)ccc2O1	-7	x	x	10	x	x
CC(=O)n1cc(N(C(=O)CCl)c2ccc(C)cc2)c2ccccc21	61*	-6	27	37	39	4
C=CCNC(=S)N/N=C(\C)c1ccccn1	14	-41	23	11	101*	84*
COc1cccc2c1C(=O)c1c(O)c3c(c(O)c1C2=O)C[C@@](O)(C(=O)CO)C[C@@H]3O[C@H]1C[C@H](N)[C@@H](O)[C@H](C)O1	x	-33	-2	x	89*	68*
CCCCC(=O)NC(c1ccccc1)c1ccc2cccnc2c1O (stereo not drawn)	-11	40	66*	-5	89*	-26
Cc1nc(N2CCN(C(=O)COc3ccccc3)CC2)c2c(C)c(C)sc2n1	11	11	20	1	36	18
C=C1C(=O)C2=CC1CCC(=O)C1(C)CCC(OC(C)=O)C(C)(C)C1CC2O (stereo not drawn)	48	51	64*	34	46	16
CCNC(=O)N1CCN(c2ccc(N3CCN(Cc4ccccc4)[C@H](C)C3)c(C)c2)[C@H](C)C1	19	x	x	21	x	x
O=C(N/N=C(\c1ccccc1)c1cccnc1)c1cccc(F)c1	-7	48	58	-23	71	94*
SMILES	NCOA2 inhibitor	NCOA1 inh	NCOA3 inh	COUP-TFII inh	NR5A2 inv ag	Gli-Sufu antag
O=C(N[C@H]1C/C=C\C[C@H](CC(=O)N(CCO)Cc2ccccc2)C(=O)N[C@@H](c2ccccc2)COC1=O)OCC1c2ccccc2-c2ccccc21	x	1	3	x	8	66*
COc1ccc(S(=O)(=O)N2CCN(Cc3ccccc3)CC2)c(C)c1	-19	-24	3	25	0	5
CCn1c(Oc2ccccc2F)nc2c1c(=O)n(C)c(=O)n2C	59*	68*	60	12	26	-22
COc1ccc(-c2cn[nH]c2-c2ccc(O)cc2O)cc1	54*	55	48	19	9	-10
CNc1nc(N)c([N+](=O)[O-])c(Nc2cccc(Br)c2)n1	x	x	x	-13	x	x
N=c1c(S(=O)(=O)c2ccccc2)cc2c(=O)n3ccccc3nc2n1Cc1ccco1	-14	-8	-21	-1	-3	2
Nc1[nH]c(C(=O)c2ccccc2)c(-c2ccccn2)c1C(=O)c1c[nH]c2ccc(Br)cc12	x	x	x	-14	x	x
O=C(Nc1cccc([N+](=O)[O-])c1)NC1CCCCN(Cc2ccc(Cl)cc2)C1=O (stereo not drawn)	8	x	x	12	x	x
CCc1nnc(NC(=O)CCC(=O)N2CCN(S(=O)(=O)c3cc(Cl)ccc3OC)CC2)s1	14	-8	-5	-2	-17	48
COc1ccc(/C=C2\SC(=S)N(CCCC(=O)Nc3ccc(O)cc3)C2=O)cc1	60*	9	19	21	11	39
Brc1ccc(-c2csc(N3CCC(c4nn[nH]n4)CC3)n2)cc1	x	x	x	-26	x	x
Cc1[nH]nc2c1C(c1cccc(C(F)(F)F)c1)NC2=O (stereo not drawn)	-24	x	x	-15	x	x
CC(=O)Nc1ccc(-c2ccnc3c2CC(C)(C(=O)NCc2ccco2)O3)cc1 (stereo not drawn)	1	9	10	2	23	x
O=C(NCCc1c[nH]c2ccccc12)c1ccc([N+](=O)[O-])o1	52*	22	2	28	55	x
CCCCCCCCN1C(=O)[C@@H](CC(=O)NCc2cccc3ccccc23)C[C@@]2(C(=O)OC)C1=C[C@H](C1CCCC1)O[C@@H]2C	-28	x	x	18	x	x
Cc1ccc(CN2CCC=CS2(=O)=O)cc1	-7	x	x	-10	x	x
Oc1ccc(N=Nc2ccc3c(c2)OCCO3)c2ncccc12	57*	50	44	28	15	40
O=C(O)CCC(=O)Nc1cccc(-c2csc(-c3ccccc3)n2)c1	52*	0	29	34	18	0
COc1cccc(N(C(=O)CCl)C(C(=O)NCCc2ccccc2)c2cccs2)c1 (stereo not drawn)	61*	28	68*	7	26	93*
O=C(CSc1nnc(-c2ccccc2)n1-c1ccc(Cl)cc1)Nc1cccc2ccccc12	2	x	x	-14	x	x
CCCC(=O)NC(c1ccc(OC)cc1)c1ccc2cccnc2c1O (stereo not drawn)	20	20	62*	-13	13	47
COc1ccccc1NC(=O)CSCC(=O)N1c2ccccc2CCc2ccccc21	6	15	12	3	-1	-5
c1ccc(CN2CCN(c3ncnc4c3[nH]c3ccccc34)CC2)cc1	20	-1	35	74*	37	62*
NC(=O)c1ccsc1NC(=O)COC(=O)Cc1ccsc1	-71	-16	12	14	-8	5
CC(=O)Nc1ccc(NC(=O)c2ccc(-c3ccnn3C)c3ccoc23)cc1	53*	-1	-10	7	9	x
COC(=O)c1ccccc1S(=O)(=O)NC(=O)[C@H]1O[C@@H](n2ccc(=O)[nH]c2=O)[C@H](O)[C@@H]1O	-10	x	x	-6	x	x
CN(C)CC1CCC/C(=C\c2ccc(OC(=O)c3ccc(Cl)cc3)cc2)C1=O (stereo not drawn)	-21	67*	51	-9	53	10
